Measurements: paper PMC4336329 (PLoS ONE, 2015)
About 14,000 (4.5%) of roughly 310,000 compounds showed an effect of 50% or more. The effect is printed as a negative number. Only a selection was taken, and strong results are over-represented in it overall.

biological target: human ether-à-go-go-related gene (hERG) potassium channel (human, UniProt Q12809); experiment: primary screen, population patch clamp on CHO cells stably expressing hERG; higher = less effect of the substance
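Also: peak tail current of the secondary pulse compared with the same well before compound.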

human ether-à-go-go-related gene (hERG) potassium channel, sequence (Q12809 whole entry, looked up): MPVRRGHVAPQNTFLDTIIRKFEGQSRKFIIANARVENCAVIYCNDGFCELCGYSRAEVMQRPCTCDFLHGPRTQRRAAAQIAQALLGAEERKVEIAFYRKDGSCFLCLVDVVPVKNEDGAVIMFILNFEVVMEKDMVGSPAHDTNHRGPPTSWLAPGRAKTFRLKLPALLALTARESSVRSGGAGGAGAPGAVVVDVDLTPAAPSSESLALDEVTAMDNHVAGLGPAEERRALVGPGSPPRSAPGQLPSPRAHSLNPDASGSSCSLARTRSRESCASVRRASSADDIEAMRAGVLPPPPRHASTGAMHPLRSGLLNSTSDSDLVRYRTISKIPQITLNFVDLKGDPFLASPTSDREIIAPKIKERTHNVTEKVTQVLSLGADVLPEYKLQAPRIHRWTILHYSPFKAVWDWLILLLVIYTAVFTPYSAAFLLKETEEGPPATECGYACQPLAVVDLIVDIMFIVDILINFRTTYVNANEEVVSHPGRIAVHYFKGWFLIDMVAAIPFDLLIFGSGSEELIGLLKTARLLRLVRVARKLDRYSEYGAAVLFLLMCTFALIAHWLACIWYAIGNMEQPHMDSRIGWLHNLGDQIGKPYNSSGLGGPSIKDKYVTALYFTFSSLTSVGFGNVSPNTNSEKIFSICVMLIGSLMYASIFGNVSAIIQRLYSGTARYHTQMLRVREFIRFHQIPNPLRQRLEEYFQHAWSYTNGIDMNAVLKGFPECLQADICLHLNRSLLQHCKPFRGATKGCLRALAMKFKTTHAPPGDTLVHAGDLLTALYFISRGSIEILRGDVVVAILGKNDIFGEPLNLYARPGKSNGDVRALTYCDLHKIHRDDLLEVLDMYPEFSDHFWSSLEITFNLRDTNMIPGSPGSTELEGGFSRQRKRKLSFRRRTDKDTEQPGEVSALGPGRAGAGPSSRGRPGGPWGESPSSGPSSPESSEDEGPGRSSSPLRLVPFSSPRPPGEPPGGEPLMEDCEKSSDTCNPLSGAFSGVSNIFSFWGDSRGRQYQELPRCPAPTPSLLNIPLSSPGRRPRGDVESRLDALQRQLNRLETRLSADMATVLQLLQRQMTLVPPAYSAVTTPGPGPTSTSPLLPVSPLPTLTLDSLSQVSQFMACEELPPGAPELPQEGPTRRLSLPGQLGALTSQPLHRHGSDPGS

Row | SMILES | hERG current change (%, negative = inhibition) at 10uM
1 | CN(C)S(=O)(=O)N1CCN(C(=O)N2CCCCC2)CC1 | 3.64%
2 | Cc1ccc(CSC2=Nc3ccccc3C3=NC(CC(=O)NCc4ccco4)C(=O)N23)cc1 (centres unmarked) | -51.8%
3 | CCOc1ccc(S(=O)(=O)N2CCOCC2)cc1[N+](=O)[O-] | -52.2%
4 | O=C(O)c1ccc(Br)cn1 | 9.73%
5 | Cc1ccc(S(=O)(=O)N2CCCCC2)cc1C(=O)c1nccn1C | -2.56%
6 | O=C(NCCc1ccccc1)C1CCN(S(=O)(=O)N2CCC3(CC2)OCCO3)CC1 | -0.566%
7 | NC(=O)c1ccc2c(c1)OCCO2 | 6.04%
8 | Cc1cc(Cl)c(S(=O)(=O)N2CCN(c3ccccn3)CC2)cc1OCC(=O)NC1CCCCC1 | -56.9%
9 | CCc1ccc(CN(C)C(=O)c2cc(S(=O)(=O)N3CCN(CC)CC3)ccc2Cl)cc1 | -25.3%
10 | Cc1cccc(-c2noc(CNC(=O)COc3ccccc3C)n2)c1 | -1.88%
11 | CCOCCCN(C)C1CCN(C(=O)c2oc3ccccc3c2NC(=O)c2ccc([N+](=O)[O-])cc2)CC1 | -75.9%
12 | Cc1cc(OCc2cc(C(=O)N(C)C3CCOC3)no2)cc(C)c1Cl (centres unmarked) | -73.6%
13 | CCOc1ccccc1C(=O)NCC(=O)NCC1CCCCC1 | 12.2%
14 | CCOc1ccc(C(=O)N2CCCC2)cc1OC | -14.7%
15 | O=C(NCc1cccnc1)c1cn(-c2ccccc2)nc1-c1ccccc1 | -24.3%
16 | Cc1c(Cl)cccc1NC(=O)COC(=O)c1c2c(nc3ccccc13)CCN(Cc1ccccc1)C2 | 2.82%
17 | O=c1c2ccccc2[nH]c(=S)n1CCCN1CCN(c2ccccc2)CC1 | -19.7%
18 | O=C(N/N=C\c1ccc(COc2ccc([N+](=O)[O-])cc2)o1)c1cccc(Cl)c1 | 4.17%
19 | COc1ccc(NC(=O)CN2CCN(C(=O)c3ccco3)CC2)c(OC)c1 | -37.4%
20 | Cc1nn(C2CCS(=O)(=O)C2)c(Cl)c1/C=C/C(=O)OCC(=O)Nc1ccc2c(c1)OCO2 (centres unmarked) | 7.01%
21 | COc1ccc(CN2CCN(Cc3ccc4cc(F)ccc4n3)CC2CCO)c(C)c1C (centres unmarked) | -63.7%
22 | O=C(NS(=O)(=O)Nc1ccc(Cl)cc1)c1c[nH]c2ccccc12 | 23.2%
23 | Cc1ccc(S(=O)(=O)Nc2c(C)n(C)n(-c3ccccc3)c2=O)cc1 | 9.73%

Row | SMILES | hERG current change (%, negative = inhibition) at 10uM
24 | CC(C)C(NC(=O)c1ccc2c(c1)OCO2)C(=O)N/N=C\c1ccco1 (centres unmarked) | 2.3%
25 | Cc1nc2ccc(Br)cn2c1C(=O)N/N=C\c1ccccc1[N+](=O)[O-] | 27.6%
26 | CCOC(=O)N1CCN(C(=O)c2cccn3c(=O)c4sccc4nc23)CC1 | -35.9%
27 | COc1ccc(-n2c(-c3ccc(Br)cc3)n[nH]c2=S)cc1 | 13.3%
28 | Cc1c(Cc2ccccc2)c(=O)oc2c(C)c(OCc3nn[nH]n3)ccc12 | 11.3%
29 | Cl.OC(CN1CC=C(/C=C/c2ccc(Br)cc2)CC1)c1ccccc1 (centres unmarked) | -2.33%
30 | Cc1ccc(NS(=O)(=O)c2cccc(C(=O)O)c2)cc1S(=O)(=O)N1CCCCC1 | 3.3%
31 | CSc1nnc(-c2ccccc2)n1C | 5.22%
32 | COc1ccc2oc(=O)c(C(=O)NCC3CCCO3)cc2c1 (centres unmarked) | 3.67%
33 | Fc1ccc2c(c1)nnn2C1CCN(Cc2ccccc2)CC1 | -61.4%
34 | CC1(C)NC(=O)N(CCOc2ccc([N+](=O)[O-])cc2)C1=O | -37.6%
35 | COc1cc(/C=C/C(=O)OCC(=O)Nc2ccc(C)cc2[N+](=O)[O-])ccc1O | -20.5%
36 | Cc1cc(C)c[n+](CC(=O)c2ccccc2)c1.[Br-] | 22.8%
37 | COC(=O)c1[nH]c2c(c1C)C(=O)CC(c1ccc(OC)cc1)C2 (centres unmarked) | 11%
38 | Cn1c(N)c(C(=O)COC(=O)c2nc(Cl)ccc2Cl)c(=O)n(C)c1=O | -11.2%
39 | O=C1CC(N2CCN(C3CC(=O)N(CCc4ccccc4)C3=O)CC2)C(=O)N1CCc1ccccc1 (centres unmarked) | -6.78%
40 | O=[N+]([O-])c1ccc(CN2CCN(Cc3c[nH]c4ccccc34)CC2)cc1 | -77.8%
41 | COc1cc(CN2CCN(CC3CC3)CC2CCO)cc(OC)c1 (centres unmarked) | 2.79%
42 | O=C(NCCCN1CCOCC1)c1cc(-c2ccc(Br)cc2)on1 | -58.6%
43 | COc1ccc(C(CNC(=O)c2cccc(NS(=O)(=O)c3ccccc3)c2)N(C)C)cc1 (centres unmarked) | -46.4%
44 | CC(C)C(=O)Nc1ncc2c(n1)CC(c1cccs1)CC2=O (centres unmarked) | -17.3%
45 | CCOC(=O)N1CCC(=NNc2ccc(S(=O)(=O)N3CCOCC3)cc2[N+](=O)[O-])CC1 | -61.3%
46 | COc1cc(NC(=O)CSc2c3c(nc4ccccc24)CCC3)cc(OC)c1OC | -7.51%

Row | SMILES | hERG current change (%, negative = inhibition) at 10uM
47 | COCCn1c(-c2ccc(OC(F)(F)C(F)C(F)(F)F)cc2)nc2c1c(=O)[nH]c(=O)n2CC(C)C (centres unmarked) | -19.5%
48 | CCN(CC)S(=O)(=O)c1ccc2c(c1)CC(C(=O)N1CCCC1)N2C(C)=O (centres unmarked) | 1.51%
49 | O=C(CSc1nnnn1-c1ccccc1)NCC1(N2CCOCC2)CCCCC1 | -21.3%
50 | CCOC(=O)c1ccc2c(c1)n(CC)c(C)[n+]2CC.[I-] | 23.7%
51 | COc1ccc(C(=O)CNc2ccccc2CO)cc1 | 22.8%
52 | COc1cc(CCC(=O)Nc2nccs2)cc(OC)c1OC | 3.1%
53 | Cc1cc(=O)oc2cc(OCC(=O)N3CCN(c4ccc(F)cc4)CC3)ccc12 | -53%
54 | CCc1ccccc1NC(=O)CN(C)C(=O)CSc1nc2cc(Cl)ccc2s1 | 17.8%
55 | COc1cccc(Oc2coc3cc(OC(=O)N4CCOCC4)ccc3c2=O)c1 | -4.27%
56 | COc1cc2ccccc2cc1C(=O)N1CCCC(C(F)(F)F)C1 (centres unmarked) | -14.3%
57 | Cc1cccc(CN2CCN(Cc3nc4c(s3)CCCC4)CC2CCO)n1 (centres unmarked) | -28.6%
58 | O=C(COC(=O)c1cc(-c2ccccc2Cl)nc2ccccc12)Nc1ncc(C(F)(F)F)cc1Cl | -10.9%
59 | O=C(CC(c1ccccc1)c1cc(Cl)ccc1O)NCCCN1CCOCC1 (centres unmarked) | -50%
60 | COC(=O)c1cc(S(=O)(=O)NCc2ccc(Br)cc2)c[nH]1 | -16.1%
61 | Nc1cc(=O)[nH]c(SCc2ccccc2Cl)n1 | 3.76%
62 | Cc1cccc(OCC(=O)N2CCN(c3nnc(-c4ccccc4)c4ccccc34)CC2)c1 | -69.7%
63 | COC(=O)N/N=C/c1c[nH]c2ccccc12 | 14.5%
64 | C/C(=N\NC(=O)C1CC1c1ccccc1)c1ccc(C)s1 (centres unmarked) | -6.02%
65 | COc1ccc(N2CC(C(=O)N3CCOCC3)CC2=O)cc1 (centres unmarked) | 18.3%
66 | Cc1cccc(NC(=O)c2c(C)nc3ccccn23)c1 | -0.935%
67 | Cc1ccc(N2C(=O)CC(Nc3ccc(Cl)c(S(=O)(=O)N(C)C)c3)C2=O)c(C)c1 (centres unmarked) | -4.31%
68 | O=C(COC(=O)CNS(=O)(=O)c1ccc(F)c(F)c1F)NC1CCCC1 | 4.16%
69 | COc1ccc(Cl)cc1Nc1nc(N)c2ccccc2n1.Cl | 20.4%

Row | SMILES | hERG current change (%, negative = inhibition) at 10uM
70 | CCOc1cccc(OCCOCCN(C)Cc2ccccc2)c1 | -49.3%
71 | Cc1cc(Nc2ccccc2O)c2ccccc2n1.Cl | -18.6%
72 | CCC(=O)Nc1cccc(NC(=O)c2ccc(C)cc2Cl)c1 | 34.5%
73 | Cc1ccc(C)n1-c1ncc(Br)cn1 | 6.58%
74 | CCCCCCOC(=O)C[N+](C)(C)CCOC1CC2CCC1(C)C2(C)C.[Cl-] (centres unmarked) | -78.1%
75 | O=C(Cc1cccs1)N=Nc1c(O)[nH]c2ccccc12 | 7.07%
76 | CC1C(=O)N2CCCc3cc(S(=O)(=O)N4CCC(C(N)=O)CC4)cc1c32 (centres unmarked) | 7.24%
77 | CCN(CCNC(=O)CN1CCN(Cc2ccc(Cl)cc2)C1=O)c1ccccc1 | -52%
78 | COCCn1nc2cc(C(=O)NCc3cc(C(F)(F)F)cc(C(F)(F)F)c3)ccc2c1OC | 21.8%
79 | CC(Oc1cccc(Cl)c1)C(=O)Nc1nc(-c2ccccn2)cs1 (centres unmarked) | 4.19%
80 | NCC/C=C1/c2ccccc2CSc2ccccc21.O=C(O)/C=C\C(=O)O | -3.76%
81 | COc1ccc2c(Cl)c(-c3nnc(SCC(=O)c4ccccc4)n3C)sc2c1 | 8.28%
82 | COc1ccc(CCN=Cc2c(C)[nH]n(-c3ccc([N+](=O)[O-])cc3)c2=O)cc1OC | 16.4%
83 | CCCN1CCN(CCCNC(=O)CCn2nc(-c3ccccc3)ccc2=O)CC1 | -47.4%
84 | Cc1ccc(CN2CCN(CC(=O)N=Nc3c(O)[nH]c4ccccc34)CC2)cc1 | -73.5%
85 | O=C(Nc1cccc(-n2cnnn2)c1)c1ccc(C(F)(F)F)cc1 | -15.3%
86 | Cc1ccc(CN=C(N)Nc2nc(C)cc(C)n2)cc1.Cl | -76.1%
87 | O=C(c1ccc2c3c(cccc13)CC2)C1CCCN(CC2CC2)C1 (centres unmarked) | -46.3%
88 | Nc1nnc(SCCCC(=O)c2ccc(Br)cc2)s1 | 26.5%
89 | O=c1cc(-c2ccc(O)cc2)oc2cc(O)cc(O)c12 | -2.23%
90 | CC1(C)C(CO)=CC(=O)C2=C1SCC(=O)N2 | -16.3%
91 | O=C(Nc1ccc(-c2nnc3n2CCCCC3)cc1)c1cc2ccccc2o1 | -71.8%
92 | Cc1ccc(C(=O)N/C(=C\c2ccc(Cl)cc2)C(=O)NCCCN2CCOCC2)cc1 | -72.5%
